# Several values for one entry are separate records, joined by “and”; a condition that tells them apart may be missing. Equal values may be shown once. The panel holds about 83,000 compounds, 20% with a hit somewhere; the sample as a whole holds those more often.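 Single-concentration screen, 48 h exposure, 96-well plates. Endpoint: percent growth. Below 10 = active.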 Values without a mark were called inactive. Activity calls are given as the source filed them.
# Test system: MDA-MB-468 breast
# Assay: NCI-60 one-dose screen, 48 h (100 = growth as untreated, 0 = no growth, -100 = all killed)
# Details: 10 µM unless noted
row,Structure (SMILES),growth
1,COc1ccc(/C=C/C(=O)Nc2ccc(-c3nc4ccc(F)cc4s3)cc2)cc1,-12.9% (active)
2,O=C(NNc1ccc(-c2ccccc2)nn1)c1ccc(F)cc1,98.2%
3,CCOC(=O)c1c(C)nc2c(c1N)CC(=O)N2Cc1cc(OC)c(OC)c(OC)c1,-4.22% (active)
4,Cn1cc(-c2csc(-c3cn(CCCN4CCOCC4)c4ccc(F)cc34)n2)c2cccnc21,49.3%
5,O=C1c2ccc3c4c(ccc(c24)C(=O)N1CCCCO)C(=O)N(CCCCO)C3=O,-29.2% (active)
6,CCN1C(=O)N(CC)C2Nn3c(s/c(=C\c4ccc([N+](=O)[O-])cc4)c3=O)=NC21 (configuration not stated),7.37% (active)
7,COc1cc(/C=C2\CCCC3=C2NC(C)=NC3c2cc(OC)c(OC)c(OC)c2)cc(OC)c1OC (configuration not stated),-4.61% (active)
8,CC(=O)OCC(OC(C)=O)C(OC(C)=O)C(OC(C)=O)C(OC(C)=O)C(/C=N/Nc1ccccc1)=N/Nc1ccccc1 (configuration not stated),46.4%
9,Cc1ccc(-n2c(-c3ccccc3)c(-c3ccccc3)c3c(SCC(=O)n4[nH]c(N)cc4=O)ncnc32)cc1,91.8%
10,CCCCCCCCCCCC(c1ccccc1)[N+](C)(C)C (configuration not stated),-45.6% (active)
11,CCCCCCCCCCN1CC2CCCCC2C1 (configuration not stated),54.7%
12,O=C(Nc1cc(F)cc2cccnc12)c1cnc(N2CCOCC2)cn1,18.5%
13,NC(=O)c1ccc(NC(=O)c2oc3ccccc3c2-c2cnn(-c3ccccc3)c2)cc1,24.2% [50 µM]
14,CCN(CC)c1ccc2nc3ccc(N=Nc4ccc(O)cc4)cc3[n+](-c3ccccc3)c2c1,-60.7% (active)
15,NS(=O)(=O)c1ccc(N2N=C(c3cccs3)CC2c2ccccc2O)cc1 (configuration not stated),21.1%
16,COc1cc2cc(Oc3ccc(NC(=O)Nc4cc(C(F)(F)F)cc(C(F)(F)F)c4)cc3)c(C)nc2cc1OCCN1CCOCC1,-12% (active)

row,Structure (SMILES),growth
1,CC1SC(=S)N(c2ccc(Cl)cc2)C1=O (configuration not stated),84.9% and 90.4%
2,COc1ccc(S(=O)(=O)NCCCNc2cc(-c3c(-c4cccc(OC)c4)nc4sccn34)ccn2)cc1,11.3%
3,COc1cccc(NC(=O)[C@H](C(C)C)n2c(=O)[nH]c3ccccc3c2=O)c1,101%
4,CNC(=O)c1cc(N2CCc3cc(NC(=O)Nc4ccc(Cl)c(Cl)c4)ccc32)ccn1,84.5%
5,CC(C)(C)CC(C)(C)Nc1c(-c2ccc(-c3ccccc3)cc2)nc2cnccn12,109%
6,CCC(C)C1NC(=O)C(CC(C)C)NC(=O)C(C)NC(=O)C(C(C)C)NC(=O)C(CCCCN)NC(=O)C(CC(C)C)NC(=O)C(C(C)C)NC(=O)[C@H](C)NC(=O)C(C(C)CC)NC(=O)C(CCCN=C(N)N)NC(=O)C(CCCCN)NC(=O)C(CCCN=C(N)N)NC(=O)C(CCCCN)NC(=O)C([C@H](C)CC)NC(=O)C(CCCCN)NC1=O (some centres not stated),-4.06% (active)
7,CC(=O)Cc1nsc(NC(=O)c2ccoc2COc2ccccc2)n1,124%
8,COc1ccc(-c2nnc(/N=C3/C(=O)Nc4ccc(Br)cc43)o2)cc1,90.7%
9,Nc1ccc(C2=Nc3cccc4cccc(c34)S2)cc1,0.26% (active)
10,CCN(CC)C(=S)SC(SC(=S)N(CC)CC)C(=O)c1nnn(-c2ccc([N+](=O)[O-])cc2)c1C,102%
11,COc1ccc(-c2c(-c3cc(OC)c(OC)c(OC)c3)noc2N)cc1,-5.06% (active)
12,CC(=O)C[n+]1ccc(C)cc1Sc1ccccc1C,82%
13,C/C=C/CC(C)C(O)C1C(=O)NC(CC)C(=O)N(C)CC(=O)N(C)C(CC(C)C)C(=O)NC(C(C)C)C(=O)N(C)C(CC(C)C)C(=O)NC(C)C(=O)NC(C)C(=O)N(C)C(CC(C)C)C(=O)N(C)C(CC(C)C)C(=O)N(C)C(C(C)C)C(=O)N1C (configuration not stated),4.57% (active)
14,C#CCN1C(=O)c2ccccc2N(CC#C)C12CCN(Cc1cn(CC(=O)Nc3ccccc3C(N)=O)nn1)CC2,72.6%
15,Cc1cc(-c2ccc(N=Nc3c(S(=O)(=O)O)cc4cc(S(=O)(=O)O)cc(O)c4c3O)c(C)c2)ccc1N=Nc1c(S(=O)(=O)O)cc2cc(S(=O)(=O)O)cc(O)c2c1O,109%
16,NS(=O)(=O)c1ccc(Nc2nc(SCc3ccccc3)nc3ccccc23)cc1,65.4%

# Reference: PubChem BioAssay (NCI)
